According to PMC7862700, “An all-to-all approach to the identification of sequence-specific readers for epigenetic DNA modifications on cytosine”:

Tests used:
Experiment in all cases: DAPPL (digital affinity profiling via proximity ligation, sequencing); 10 mM Tris-HCl pH 7.5, 50 mM NaCl, 1 mM DTT, 4% glycerol, room temperature, 30 min; GST-TFs on glutathione beads, 16-mer random dsDNA library, 0.1% formaldehyde crosslink after washing; high values mean tight binding
FEV = biological target: T1, FEV (Homo sapiens, UniProt Q99581 1-238); settings: protein: recombinant; tags: N-terminal GST; dsDNA, one strand shown
T1 sequence: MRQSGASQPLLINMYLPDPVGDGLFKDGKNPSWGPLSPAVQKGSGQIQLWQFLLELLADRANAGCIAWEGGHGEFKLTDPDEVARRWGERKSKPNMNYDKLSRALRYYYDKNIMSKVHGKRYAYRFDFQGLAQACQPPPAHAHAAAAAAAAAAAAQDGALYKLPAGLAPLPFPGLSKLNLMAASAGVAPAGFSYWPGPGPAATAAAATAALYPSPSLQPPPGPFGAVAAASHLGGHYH
Summary of the method: (§1)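 Binding signal is each hexamer's read frequency for a factor divided by its frequency in the tag-only sample. The factors were GST-fused human transcription factors from yeast, captured on glutathione beads, DNA-barcoded and pooled with that sample. Pools were incubated with 200 nmole of a random double-stranded 16-mer DNA library in Tris/NaCl/DTT/glycerol buffer at room temperature for 30 min, then washed, crosslinked with 0.1% formaldehyde, proximity-ligated with BsaI/T4 ligase (1 h, 37 °C), PCR-amplified and sequenced on an Illumina NextSeq500.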

ETV5 = ETV5 (Homo sapiens, UniProt P41161 1-510); settings: protein: recombinant; tags: N-terminal GST; dsDNA, one strand shown
Summary of the method: as §1

HSF1 = HSF1 (Homo sapiens, UniProt Q00613 1-529); settings: protein: recombinant; tags: N-terminal GST; chain copies: 3; dsDNA, one strand shown
Summary of the method: as §1

SPIC = biological target: T2, SPIC (Homo sapiens, UniProt Q8N5J4 1-248); settings: protein: recombinant; tags: N-terminal GST; dsDNA, one strand shown
T2 sequence: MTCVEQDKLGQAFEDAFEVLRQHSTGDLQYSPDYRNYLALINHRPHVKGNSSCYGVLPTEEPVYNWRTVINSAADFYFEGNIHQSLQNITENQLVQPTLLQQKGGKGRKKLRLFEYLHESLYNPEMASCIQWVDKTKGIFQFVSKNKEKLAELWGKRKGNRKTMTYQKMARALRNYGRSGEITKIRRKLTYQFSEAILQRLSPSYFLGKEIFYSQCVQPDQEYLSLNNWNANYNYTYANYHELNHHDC
Summary of the method: as §1

ELF4 = ELF4 (Homo sapiens, UniProt Q99607 1-663); settings: protein: recombinant; tags: N-terminal GST; dsDNA, one strand shown
Summary of the method: as §1

ELK4 = biological target: T3, ELK4 (Homo sapiens, UniProt P28324-2 1-405); settings: protein: recombinant; tags: N-terminal GST; dsDNA, one strand shown
T3 sequence: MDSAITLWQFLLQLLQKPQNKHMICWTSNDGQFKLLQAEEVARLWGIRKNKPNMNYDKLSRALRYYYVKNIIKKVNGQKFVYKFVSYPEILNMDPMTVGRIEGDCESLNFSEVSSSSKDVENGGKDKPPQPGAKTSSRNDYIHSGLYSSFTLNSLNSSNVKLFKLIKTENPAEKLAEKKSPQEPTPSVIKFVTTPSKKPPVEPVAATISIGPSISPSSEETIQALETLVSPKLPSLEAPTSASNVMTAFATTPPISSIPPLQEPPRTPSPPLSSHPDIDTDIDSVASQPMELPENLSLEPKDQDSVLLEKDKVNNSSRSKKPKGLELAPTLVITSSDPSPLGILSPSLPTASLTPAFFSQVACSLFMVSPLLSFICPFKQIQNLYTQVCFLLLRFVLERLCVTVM
Summary of the method: as §1

ETV2 = biological target: T4, ETV2 (Homo sapiens, UniProt O00321 1-342); settings: protein: recombinant; tags: N-terminal GST; dsDNA, one strand shown
T4 sequence: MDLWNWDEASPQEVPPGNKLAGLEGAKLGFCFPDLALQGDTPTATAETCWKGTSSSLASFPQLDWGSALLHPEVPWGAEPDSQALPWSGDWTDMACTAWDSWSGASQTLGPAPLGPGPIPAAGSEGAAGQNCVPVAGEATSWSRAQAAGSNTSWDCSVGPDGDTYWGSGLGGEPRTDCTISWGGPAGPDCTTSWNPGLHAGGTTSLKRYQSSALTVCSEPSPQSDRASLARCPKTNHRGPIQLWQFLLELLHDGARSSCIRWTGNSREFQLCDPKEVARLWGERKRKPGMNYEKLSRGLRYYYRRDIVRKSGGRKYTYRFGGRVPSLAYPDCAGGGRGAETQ
Summary of the method: as §1

CRX = CRX (Homo sapiens, UniProt O43186 1-299); settings: protein: recombinant; tags: N-terminal GST; dsDNA, one strand shown
Summary of the method: as §1

ETV1 = ETV1 (Homo sapiens, UniProt P50549 1-477); settings: protein: recombinant; tags: N-terminal GST; dsDNA, one strand shown
Summary of the method: as §1

ERF = biological target: T5, ERF (Homo sapiens, UniProt P50548 1-548); settings: protein: recombinant; tags: N-terminal GST; dsDNA, one strand shown
T5 sequence: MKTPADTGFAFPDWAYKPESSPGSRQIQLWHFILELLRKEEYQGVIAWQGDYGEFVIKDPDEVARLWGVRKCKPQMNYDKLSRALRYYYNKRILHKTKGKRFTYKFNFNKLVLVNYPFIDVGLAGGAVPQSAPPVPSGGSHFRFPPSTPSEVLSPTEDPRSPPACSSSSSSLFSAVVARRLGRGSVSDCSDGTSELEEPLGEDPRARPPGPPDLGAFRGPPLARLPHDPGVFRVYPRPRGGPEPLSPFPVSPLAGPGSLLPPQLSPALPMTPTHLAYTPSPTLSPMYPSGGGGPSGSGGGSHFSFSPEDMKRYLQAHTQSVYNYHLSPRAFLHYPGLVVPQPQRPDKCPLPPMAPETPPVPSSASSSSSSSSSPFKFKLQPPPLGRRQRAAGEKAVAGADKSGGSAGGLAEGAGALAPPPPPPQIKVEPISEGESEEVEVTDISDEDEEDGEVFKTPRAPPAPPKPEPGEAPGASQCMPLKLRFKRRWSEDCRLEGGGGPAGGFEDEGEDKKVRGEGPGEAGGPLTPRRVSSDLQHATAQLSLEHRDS
Summary of the method: as §1

ETV3L = biological target: T6, ETV3L (Homo sapiens, UniProt Q6ZN32 1-361); settings: protein: recombinant; tags: N-terminal GST; dsDNA, one strand shown
T6 sequence: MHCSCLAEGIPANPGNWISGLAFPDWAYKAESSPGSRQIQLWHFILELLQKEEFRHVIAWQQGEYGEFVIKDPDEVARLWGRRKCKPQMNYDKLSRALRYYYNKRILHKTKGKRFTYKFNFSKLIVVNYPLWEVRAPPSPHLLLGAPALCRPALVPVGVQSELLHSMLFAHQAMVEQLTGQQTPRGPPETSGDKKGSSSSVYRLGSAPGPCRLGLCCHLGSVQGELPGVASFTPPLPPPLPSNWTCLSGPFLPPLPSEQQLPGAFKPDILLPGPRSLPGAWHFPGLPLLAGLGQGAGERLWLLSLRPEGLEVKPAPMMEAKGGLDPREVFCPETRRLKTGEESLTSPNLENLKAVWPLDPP
Summary of the method: as §1

ETS2 = biological target: T7, ETS2 (Homo sapiens, UniProt P15036 1-469); settings: protein: recombinant; tags: N-terminal GST; dsDNA, one strand shown
T7 sequence: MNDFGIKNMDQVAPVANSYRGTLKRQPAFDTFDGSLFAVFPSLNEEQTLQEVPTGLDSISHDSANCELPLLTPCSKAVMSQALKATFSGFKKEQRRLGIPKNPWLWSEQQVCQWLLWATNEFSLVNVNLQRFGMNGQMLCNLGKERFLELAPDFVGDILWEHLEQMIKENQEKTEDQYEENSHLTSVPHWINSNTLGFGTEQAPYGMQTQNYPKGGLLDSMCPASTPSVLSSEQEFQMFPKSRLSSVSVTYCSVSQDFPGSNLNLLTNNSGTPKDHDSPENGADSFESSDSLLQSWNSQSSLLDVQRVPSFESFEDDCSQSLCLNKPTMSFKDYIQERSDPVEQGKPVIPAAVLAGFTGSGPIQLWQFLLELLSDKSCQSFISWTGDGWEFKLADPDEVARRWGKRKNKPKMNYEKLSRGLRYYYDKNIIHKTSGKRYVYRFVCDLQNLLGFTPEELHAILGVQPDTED
Summary of the method: as §1

SPDEF = biological target: T8, SPDEF (Homo sapiens, UniProt O95238 1-335); settings: protein: recombinant; tags: N-terminal GST; dsDNA, one strand shown
T8 sequence: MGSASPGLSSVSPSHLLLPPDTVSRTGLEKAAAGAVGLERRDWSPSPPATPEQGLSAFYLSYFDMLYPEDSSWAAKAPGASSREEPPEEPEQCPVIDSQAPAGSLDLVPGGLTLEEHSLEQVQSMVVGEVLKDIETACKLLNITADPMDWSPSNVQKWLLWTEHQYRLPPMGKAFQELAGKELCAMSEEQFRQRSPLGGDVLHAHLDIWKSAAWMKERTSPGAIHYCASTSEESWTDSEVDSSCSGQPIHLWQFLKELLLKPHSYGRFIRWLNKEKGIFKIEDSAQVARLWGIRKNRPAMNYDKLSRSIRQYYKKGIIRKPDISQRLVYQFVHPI
Summary of the method: as §1

ETV7 = biological target: T9, ETV7 (Homo sapiens, UniProt Q9Y603 1-341); settings: protein: recombinant; tags: N-terminal GST; dsDNA, one strand shown
T9 sequence: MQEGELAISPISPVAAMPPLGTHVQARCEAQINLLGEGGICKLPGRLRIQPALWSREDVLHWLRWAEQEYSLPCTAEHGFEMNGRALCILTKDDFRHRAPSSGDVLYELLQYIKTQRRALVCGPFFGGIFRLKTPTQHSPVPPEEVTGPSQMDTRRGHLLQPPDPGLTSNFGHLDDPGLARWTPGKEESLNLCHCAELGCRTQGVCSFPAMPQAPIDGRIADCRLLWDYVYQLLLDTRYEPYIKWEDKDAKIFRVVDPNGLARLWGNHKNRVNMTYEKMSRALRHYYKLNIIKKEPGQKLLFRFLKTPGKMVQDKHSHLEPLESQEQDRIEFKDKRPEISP
Summary of the method: as §1

ELF5 = biological target: T10, ELF5 (Homo sapiens, UniProt Q9UKW6-2 1-255); settings: protein: recombinant; tags: N-terminal GST; dsDNA, one strand shown
T10 sequence: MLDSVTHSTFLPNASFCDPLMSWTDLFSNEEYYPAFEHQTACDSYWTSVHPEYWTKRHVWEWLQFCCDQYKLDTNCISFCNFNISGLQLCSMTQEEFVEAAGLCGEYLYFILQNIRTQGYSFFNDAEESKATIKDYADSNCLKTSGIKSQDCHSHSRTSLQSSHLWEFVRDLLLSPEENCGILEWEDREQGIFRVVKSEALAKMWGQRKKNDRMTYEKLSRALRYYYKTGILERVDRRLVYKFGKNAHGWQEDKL
Summary of the method: as §1

ETV3 = biological target: T11, ETV3 (Homo sapiens, UniProt P41162-2 1-143); settings: protein: recombinant; tags: N-terminal GST; dsDNA, one strand shown
T11 sequence: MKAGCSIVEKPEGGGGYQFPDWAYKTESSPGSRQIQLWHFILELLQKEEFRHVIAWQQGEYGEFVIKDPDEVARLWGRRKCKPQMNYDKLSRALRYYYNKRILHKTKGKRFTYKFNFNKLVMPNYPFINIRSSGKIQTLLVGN
Summary of the method: as §1

ETV6 = ETV6 (Homo sapiens, UniProt P41212 1-452); settings: protein: recombinant; tags: N-terminal GST; dsDNA, one strand shown
Summary of the method: as §1

CRX, sequence (O43186 whole entry): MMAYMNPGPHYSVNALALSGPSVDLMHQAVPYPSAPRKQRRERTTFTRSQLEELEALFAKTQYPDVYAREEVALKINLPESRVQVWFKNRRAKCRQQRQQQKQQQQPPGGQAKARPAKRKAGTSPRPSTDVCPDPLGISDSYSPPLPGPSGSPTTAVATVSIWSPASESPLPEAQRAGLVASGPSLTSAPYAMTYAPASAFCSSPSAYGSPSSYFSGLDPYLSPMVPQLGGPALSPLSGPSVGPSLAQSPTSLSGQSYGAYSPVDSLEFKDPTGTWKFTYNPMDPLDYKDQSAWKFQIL
ELF4, sequence (Q99607 whole entry): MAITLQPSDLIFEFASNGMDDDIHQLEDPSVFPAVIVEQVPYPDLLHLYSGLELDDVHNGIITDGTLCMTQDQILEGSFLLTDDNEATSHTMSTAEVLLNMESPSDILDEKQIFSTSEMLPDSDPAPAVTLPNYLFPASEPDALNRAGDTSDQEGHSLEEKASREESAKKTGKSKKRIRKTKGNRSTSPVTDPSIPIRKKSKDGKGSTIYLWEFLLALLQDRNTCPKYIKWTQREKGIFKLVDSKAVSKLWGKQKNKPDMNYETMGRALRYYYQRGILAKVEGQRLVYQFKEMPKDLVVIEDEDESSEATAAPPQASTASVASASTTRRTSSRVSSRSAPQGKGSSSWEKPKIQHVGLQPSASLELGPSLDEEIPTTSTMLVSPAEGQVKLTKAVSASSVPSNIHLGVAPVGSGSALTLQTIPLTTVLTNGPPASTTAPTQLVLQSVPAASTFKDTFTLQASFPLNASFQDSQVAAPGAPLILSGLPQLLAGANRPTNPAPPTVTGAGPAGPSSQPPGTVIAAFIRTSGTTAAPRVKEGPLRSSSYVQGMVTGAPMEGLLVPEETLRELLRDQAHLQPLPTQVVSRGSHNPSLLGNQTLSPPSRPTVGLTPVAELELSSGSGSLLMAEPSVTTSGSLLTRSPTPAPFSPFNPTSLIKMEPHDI
ETV1, sequence (P50549 whole entry): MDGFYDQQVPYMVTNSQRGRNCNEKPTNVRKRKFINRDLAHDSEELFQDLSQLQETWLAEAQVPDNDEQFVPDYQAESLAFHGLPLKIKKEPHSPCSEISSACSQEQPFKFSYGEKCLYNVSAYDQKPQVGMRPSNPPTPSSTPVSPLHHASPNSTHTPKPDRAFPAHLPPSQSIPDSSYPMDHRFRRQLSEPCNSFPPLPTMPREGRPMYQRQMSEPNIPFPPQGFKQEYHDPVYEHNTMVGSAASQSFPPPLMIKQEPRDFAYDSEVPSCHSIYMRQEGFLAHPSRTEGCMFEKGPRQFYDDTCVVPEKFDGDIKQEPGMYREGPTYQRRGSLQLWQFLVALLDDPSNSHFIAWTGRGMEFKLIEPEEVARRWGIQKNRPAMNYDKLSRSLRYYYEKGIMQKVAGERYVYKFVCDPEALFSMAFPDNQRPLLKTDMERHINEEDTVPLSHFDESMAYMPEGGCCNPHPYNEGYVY
ETV5, sequence (P41161 whole entry): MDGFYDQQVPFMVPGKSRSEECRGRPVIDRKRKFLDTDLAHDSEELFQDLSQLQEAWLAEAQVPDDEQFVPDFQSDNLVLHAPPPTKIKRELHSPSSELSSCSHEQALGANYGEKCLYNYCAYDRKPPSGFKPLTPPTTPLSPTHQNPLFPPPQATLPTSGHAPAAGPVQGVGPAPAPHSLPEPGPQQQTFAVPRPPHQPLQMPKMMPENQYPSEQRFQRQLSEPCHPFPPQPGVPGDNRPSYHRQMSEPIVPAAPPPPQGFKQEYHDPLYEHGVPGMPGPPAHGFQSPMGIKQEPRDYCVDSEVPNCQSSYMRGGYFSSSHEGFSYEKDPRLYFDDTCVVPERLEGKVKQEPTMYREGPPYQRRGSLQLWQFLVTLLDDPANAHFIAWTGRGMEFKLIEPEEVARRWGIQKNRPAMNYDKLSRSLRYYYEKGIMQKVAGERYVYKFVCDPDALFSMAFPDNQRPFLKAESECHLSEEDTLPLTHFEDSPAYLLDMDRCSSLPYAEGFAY
ETV6, sequence (P41212 whole entry): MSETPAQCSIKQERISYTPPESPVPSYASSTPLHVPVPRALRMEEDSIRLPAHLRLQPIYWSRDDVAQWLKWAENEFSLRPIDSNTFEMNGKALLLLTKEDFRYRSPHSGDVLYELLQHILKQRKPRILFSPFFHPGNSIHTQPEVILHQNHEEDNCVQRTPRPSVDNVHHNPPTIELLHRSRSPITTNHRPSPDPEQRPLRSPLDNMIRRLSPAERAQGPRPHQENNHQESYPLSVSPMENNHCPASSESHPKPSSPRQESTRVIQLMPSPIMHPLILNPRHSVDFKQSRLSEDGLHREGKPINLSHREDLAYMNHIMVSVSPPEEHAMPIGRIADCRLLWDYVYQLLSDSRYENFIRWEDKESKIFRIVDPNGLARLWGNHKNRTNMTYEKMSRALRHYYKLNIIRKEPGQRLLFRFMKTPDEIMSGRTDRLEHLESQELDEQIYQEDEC
HSF1, sequence (Q00613 whole entry): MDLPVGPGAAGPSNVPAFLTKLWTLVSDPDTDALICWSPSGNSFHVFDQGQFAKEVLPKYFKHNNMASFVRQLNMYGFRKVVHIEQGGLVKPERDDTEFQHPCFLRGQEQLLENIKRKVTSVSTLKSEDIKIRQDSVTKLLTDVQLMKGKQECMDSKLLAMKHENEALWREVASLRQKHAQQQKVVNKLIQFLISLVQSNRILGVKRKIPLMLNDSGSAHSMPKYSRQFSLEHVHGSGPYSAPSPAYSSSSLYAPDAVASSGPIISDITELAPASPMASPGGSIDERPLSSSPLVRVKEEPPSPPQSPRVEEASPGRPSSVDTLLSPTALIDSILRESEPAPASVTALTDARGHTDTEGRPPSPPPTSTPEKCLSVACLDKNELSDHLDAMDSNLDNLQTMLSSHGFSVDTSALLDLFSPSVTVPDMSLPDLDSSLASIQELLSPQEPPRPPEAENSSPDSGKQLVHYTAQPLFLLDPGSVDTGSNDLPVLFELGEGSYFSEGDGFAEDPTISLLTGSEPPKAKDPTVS

Sequence | binding signal (FEV) | binding signal (ETV5) | binding signal (HSF1) | binding signal (SPIC) | binding signal (ELF4) | binding signal (ELK4) | binding signal (ETV2) | binding signal (CRX) | binding signal (ETV1) | binding signal (ERF) | binding signal (ETV3L) | binding signal (ETS2) | binding signal (SPDEF) | binding signal (ETV7) | binding signal (ELF5) | binding signal (ETV3) | binding signal (ETV6)
ACTCGA | 1.29 fold enrichment (6-mer frequency, TF over GST control) | 1.27 fold enrichment (6-mer frequency, TF over GST control) | 1.99 fold enrichment (6-mer frequency, TF over GST control) | 1.51 fold enrichment (6-mer frequency, TF over GST control) | 1.31 fold enrichment (6-mer frequency, TF over GST control) | 1.35 fold enrichment (6-mer frequency, TF over GST control) | 1.46 fold enrichment (6-mer frequency, TF over GST control) | 1.37 fold enrichment (6-mer frequency, TF over GST control) | 1.33 fold enrichment (6-mer frequency, TF over GST control) | 1.33 fold enrichment (6-mer frequency, TF over GST control) | 1.3 fold enrichment (6-mer frequency, TF over GST control) | 1.33 fold enrichment (6-mer frequency, TF over GST control) | 1.29 fold enrichment (6-mer frequency, TF over GST control) | 1.28 fold enrichment (6-mer frequency, TF over GST control) | 1.22 fold enrichment (6-mer frequency, TF over GST control) | 1.27 fold enrichment (6-mer frequency, TF over GST control) | 1.27 fold enrichment (6-mer frequency, TF over GST control)
TTGAAC |  | 1.05 fold enrichment (6-mer frequency, TF over GST control) | 1.02 fold enrichment (6-mer frequency, TF over GST control) | 1.06 fold enrichment (6-mer frequency, TF over GST control) | 1.12 fold enrichment (6-mer frequency, TF over GST control) | 1.32 fold enrichment (6-mer frequency, TF over GST control) | 1.27 fold enrichment (6-mer frequency, TF over GST control) | 1.03 fold enrichment (6-mer frequency, TF over GST control) | 1.08 fold enrichment (6-mer frequency, TF over GST control) | 1.16 fold enrichment (6-mer frequency, TF over GST control) | 1.17 fold enrichment (6-mer frequency, TF over GST control) | 1.17 fold enrichment (6-mer frequency, TF over GST control) | 1.06 fold enrichment (6-mer frequency, TF over GST control) | 1.18 fold enrichment (6-mer frequency, TF over GST control) |  | 1.14 fold enrichment (6-mer frequency, TF over GST control) | 1.1 fold enrichment (6-mer frequency, TF over GST control)
